Test results reported in PubChem BioAssay AID1159580 (chemical genetic matrix, 2015).
In all, about 5,500 compounds went through this assay and about 2,000 (36%) were called active. Another 18% or so got no clear call; they are omitted. Rule as the data show it: active = normalized growth mostly below about 0.91 (no sharp cut-off); inconclusive = no clear call, values can overlap the other calls; inactive = mostly above about 0.92. Some of the results follow.

Assay: chemical genetic growth profiling, strain panel (AID 1159580);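 also: tested at 20 µM; growth read once vehicle control cultures reached saturation at 30 °C; 1 = growth at the plate median or of vehicle wells; lower values mean less growth of the strain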
Conditions: S. cerevisiae deletion strains, growth OD

Measured: normalized growth

CC1(C)C(C(Cl)Cl)C2(Cl)C(Cl)C(Cl)C1(Cl)C2(Cl)Cl (centres undefined)
active: locus YDR137W, strain rgp1, hits give low values 0.839 | locus YHR013C, strain ard1, hits give low values 0.798 | locus YJL129C, strain trk1, hits give low values 0.841
inactive: locus YAL013W, strain DEP1, hits give low values 0.984 | locus YAL021C, strain ccr4, hits give low values 1.07 | locus YAL026C, strain drs2, hits give low values 0.996 | locus YAL030W, strain snc1, hits give low values 0.984 | locus YBL061C, strain skt5, hits give low values 0.983 | locus YBR009C, strain hhf1, hits give low values 0.976 | locus YBR021W, strain FUR4, hits give low values 0.996 | locus YBR023C, strain chs3, hits give low values 0.978 | locus YBR171W, strain sec66, hits give low values 0.978 | locus YBR229C, strain ROT2, hits give low values 0.987 | locus YBR231C, strain swc5, hits give low values 0.979 | locus YBR279W, strain paf1, hits give low values 0.992 | locus YCL011C, strain gbp2, hits give low values 0.993 | locus YCL016C, strain dcc1, hits give low values 0.979 | locus YCL029C, strain bik1, hits give low values 0.972 | locus YCL061C, strain MRC1, hits give low values 0.981 | locus YCL069W, strain vba3, hits give low values 0.993 | locus YCR088W, strain abp1, hits give low values 0.989 | locus YDL005C, strain med2, hits give low values 0.981 | locus YDL035C, strain GPR1, hits give low values 0.972 | locus YDL040C, strain nat1, hits give low values 0.984 | locus YDL074C, strain BRE1, hits give low values 1.02 | locus YDL101C, strain DUN1, hits give low values 0.991 | locus YDL134C, strain PPH21, hits give low values 0.986 | locus YDL185W, strain tfp1, hits give low values 0.989 | locus YDL192W, strain arf1, hits give low values 0.978 | locus YDR001C, strain nth1, hits give low values 0.992 | locus YDR069C, strain doa4, hits give low values 0.967 | locus YDR101C, strain arx1, hits give low values 0.99 | locus YDR150W, strain NUM1, hits give low values 0.999 | locus YDR159W, strain sac3, hits give low values 0.892 | locus YDR162C, strain NBP2, hits give low values 0.988 | locus YDR195W, strain ref2 0.997 | locus YDR297W, strain sur2, hits give low values 0.977 | locus YDR318W, strain mcm21, hits give low values 0.971 | locus YDR334W, strain swr1, hits give low values 0.997 | locus YDR335W, strain msn5, hits give low values 0.993 | locus YDR388W, hits give low values 0.959 | locus YDR392W, strain spt3, hits give low values 0.836 | locus YDR502C, strain sam2, hits give low values 0.974 | locus YEL003W, strain gim4, hits give low values 0.984 | locus YEL037C, strain rad23, hits give low values 0.995 | locus YEL061C, strain CIN8 (second series), hits give low values 0.995 | locus YEL061C, strain CIN8, hits give low values 0.994 | locus YER015W, strain faa2, hits give low values 0.979 | locus YER016W, strain bim1, hits give low values 0.984 | locus YER110C, hits give low values 0.981 | locus YER111C, strain swi4, hits give low values 1 | locus YER155C, strain BEM2 (second series), hits give low values 0.965 | locus YER155C, strain BEM2, hits give low values 0.983 | locus YER167W, strain BCK2, hits give low values 0.968 | locus YFR010W, strain ubp6, hits give low values 1 | locus YGL078C, strain dbp3, hits give low values 0.975 | locus YGL086W, strain mad1, hits give low values 0.981 | locus YGL167C, strain pmr1, hits give low values 0.973 | locus YGL173C, strain kem1, hits give low values 0.972 | locus YGL227W, strain vid30, hits give low values 0.99 | locus YGL240W, strain doc1, hits give low values 0.963 | locus YGL248W, strain PDE1, hits give low values 0.991 | locus YGL253W, strain hxk2, hits give low values 0.989 | locus YGR078C, strain PAC10, hits give low values 0.989 | locus YGR135W, strain pre9, hits give low values 0.971 | locus YGR229C, strain SMI1, hits give low values 0.962 | locus YGR252W, strain gcn5, hits give low values 0.962 | locus YHR027C, strain rpn1, hits give low values 0.977 | locus YHR030C, strain SLT2, hits give low values 0.965 | locus YHR079C, strain IRE1 (second series), hits give low values 0.965 | locus YHR094C, strain hxt1, hits give low values 0.974 | locus YHR129C, strain ARP1, hits give low values 0.996 | locus YHR142W, strain chs7, hits give low values 0.992 | locus YHR200W, strain rpn10, hits give low values 0.977 | locus YIL066C, strain RNR3, hits give low values 0.955 | locus YIL073C, strain SPO22, hits give low values 0.883 | locus YIL125W, strain kgd1, hits give low values 0.979 | locus YIR030C, strain dcg1, hits give low values 0.972 | locus YJL092W, strain hpr5, hits give low values 0.986 | locus YJL095W, strain BCK1 (second series), hits give low values 0.983 | locus YJL095W, strain BCK1, hits give low values 0.991 | locus YJL115W, strain asf1, hits give low values 0.99 | locus YJL134W, strain LCB3, hits give low values 0.986 | locus YJL154C, strain vps35, hits give low values 0.993 | locus YJL164C, strain tpk1, hits give low values 0.975 | locus YJL166W, strain qcr8, hits give low values 0.904 | locus YJL168C, strain set2, hits give low values 0.978 | locus YJL187C, strain SWE1 (second series), hits give low values 0.983 | locus YJL187C, strain SWE1, hits give low values 0.988
